Here are results for five molecules from PubChem BioAssay (NCATS).

The nature of assay [1]: Quantitative High-Throughput drug screen in 47 multiple myeloma cell lines against the NCATS MIPE library collection: Karpas417_ECACC cell viability assay (AID 1918961). Particulars: Karpas417 myeloma viability, CellTiter-Glo ATP luminescence, 48 h; viability (% of DMSO): at 45.8 µM (top of the series). In a few lines: (§1)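 CellTiter-Glo ATP luminescence gave viability after 48 h compound treatment at 37C of 500 multiple myeloma cells per well. Normalisation used DMSO-only wells as 100% and media-only wells as 0% viability; primary qHTS of approved and investigational drugs.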
A general note: ATP-based viability assays read luminescence as a measure of living cells.

Assay [2] can be described thus: Quantitative High-Throughput drug screen in 47 multiple myeloma cell lines against the NCATS MIPE library collection: KHM11_PLB cell viability assay (AID 1918962). Also: nearly all actives have a fitted effect of over 35% in size. In a few lines: (§2)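 Myeloma cells (500 per well) were exposed to MIPE 4.0 compounds by pin transfer and incubated 48 hours at 37C, 5% CO2. Viability was read as ATP by CellTiter-Glo luminescence, normalised to DMSO (100%) and media-only (0%) wells.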

A short description of assay [3]: Quantitative High-Throughput drug screen in 47 multiple myeloma cell lines against the NCATS MIPE library collection: JIM3_ECACC cell viability assay (AID 1918963; also: nearly all actives have a fitted effect of over 35% in size). In a few lines: as §2
Assay [4] is described as follows: Quantitative High-Throughput drug screen in 47 multiple myeloma cell lines against the NCATS MIPE library collection: JIM1_ECACC cell viability assay (AID 1918964). In a few lines: (§3)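 Luminescent ATP measurement with CellTiter-Glo gives viability, scaled between DMSO-only wells (100%) and media-only wells (0%). Cells, 500 per well, faced library compounds for 48 hours at 37C.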

Assay [5] is described as follows: Quantitative High-Throughput drug screen in 47 multiple myeloma cell lines against the NCATS MIPE library collection: INA6_PLB cell viability assay (AID 1918965; also: nearly all actives have a fitted effect of over 55% in size). In a few lines:
as §1

A short description of assay [6]: Quantitative High-Throughput drug screen in 47 multiple myeloma cell lines against the NCATS MIPE library collection: JJN3_DSMZ cell viability assay (AID 1918966; also: nearly all actives have a fitted effect of over 50% in size). In a few lines:
as §3

A short description of assay [7]: Quantitative High-Throughput drug screen in 47 multiple myeloma cell lines against the NCATS MIPE library collection: H1112_PLB cell viability assay (AID 1918967; also: nearly all actives have a fitted effect of over 30% in size). In a few lines: as §3
Assay [8] can be described thus: Quantitative High-Throughput drug screen in 47 multiple myeloma cell lines against the NCATS MIPE library collection: Karpas25_ECACC cell viability assay (AID 1918968; also: nearly all actives have a fitted effect of over 35% in size). In a few lines:
as §3

The nature of assay [9]: Quantitative High-Throughput drug screen in 47 multiple myeloma cell lines against the NCATS MIPE library collection: KMS27_JCRB cell viability assay (AID 1918970). Also: nearly all actives have a fitted effect of over 30% in size. The conditions noted are these: KMS27 myeloma cells, CellTiter-Glo ATP viability, 48 h; viability (% of DMSO): at 45.8 µM (top of the series). In a few lines:
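Each line is seeded at 500 cells per well and treated with library compounds for 48 hours under 37 °C, 5% CO2. CellTiter-Glo is then added for 5 min at room temperature before median relative luminescence is recorded.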

Assay [10] can be described thus: Quantitative High-Throughput drug screen in 47 multiple myeloma cell lines against the NCATS MIPE library collection: KMS12PE_JCRB cell viability assay (AID 1918972). Also: nearly all actives have a fitted effect of over 30% in size. In a few lines:
as §1

Assay [11] in a line: Quantitative High-Throughput drug screen in 47 multiple myeloma cell lines against the NCATS MIPE library collection: KMS20_JCRB cell viability assay (AID 1918973). Also: nearly all actives have a fitted effect of over 45% in size. In a few lines:
as §3

Assay [12] is described as follows: Quantitative High-Throughput drug screen in 47 multiple myeloma cell lines against the NCATS MIPE library collection: KMS21BM_JCRB cell viability assay (AID 1918974). Particulars: ATP luminescence, 48 h; viability: at 45.8 µM (top of the series). In a few lines:
as §3

Assay [13] is described as follows: Quantitative High-Throughput drug screen in 47 multiple myeloma cell lines against the NCATS MIPE library collection: MOLP8_DSMZ cell viability assay (AID 1918977). Also: nearly all actives have a fitted effect of over 45% in size. In a few lines:
(§4)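 ATP-based CellTiter-Glo luminescence after 48 h drug exposure (37 °C, 5% CO2) of 500 myeloma cells per well. DMSO-only wells set 100% viability, media-only wells 0%; MIPE 4.0 library added by pin tool.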

Assay [14] is described as follows: Quantitative High-Throughput drug screen in 47 multiple myeloma cell lines against the NCATS MIPE library collection: MM1S_ATCC cell viability assay (AID 1918980). Also: nearly all actives have a fitted effect of over 45% in size. In a few lines:
as §4

Assay [15] is described as follows: Quantitative High-Throughput drug screen in 47 multiple myeloma cell lines against the NCATS MIPE library collection: KMS12BM_JCRB cell viability assay (AID 1918971). Also: nearly all actives have a fitted effect of over 35% in size. In a few lines: (§5)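 Relative luminescence from CellTiter-Glo served as the viability signal, referenced to DMSO-treated (100%) and cell-free medium (0%) controls. Treatment lasted 48 hours at 37C with 500 cells per well.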

The nature of assay [16]: Quantitative High-Throughput drug screen in 47 multiple myeloma cell lines against the NCATS MIPE library collection: KMS26_JCRB cell viability assay (AID 1918975). Also: nearly all actives have a fitted effect of over 45% in size. In a few lines: as §5
A short description of assay [17]: Quantitative High-Throughput drug screen in 47 multiple myeloma cell lines against the NCATS MIPE library collection: MMM1_PLB cell viability assay (AID 1918976). Also: nearly all actives have a fitted effect of over 35% in size. In a few lines: as §4
Assay [18] in a line: Quantitative High-Throughput drug screen in 47 multiple myeloma cell lines against the NCATS MIPE library collection: NCIH929_DSMZ cell viability assay (AID 1918978). Also: nearly all actives have a fitted effect of over 35% in size. In a few lines: as §4
Assay [19] can be described thus: Quantitative High-Throughput drug screen in 47 multiple myeloma cell lines against the NCATS MIPE library collection: OCIMY1_PLB cell viability assay (AID 1918979). Also: nearly all actives have a fitted effect of over 35% in size. In a few lines:
as §4

A short description of assay [20]: Quantitative High-Throughput drug screen in 47 multiple myeloma cell lines against the NCATS MIPE library collection: MM1R_ATCC cell viability assay (AID 1918981). Also: nearly all actives have a fitted effect of over 35% in size. In a few lines:
as §4

Results filed as inconclusive are left out. Calls of active or inactive are those of the source. Calls follow the shape of the dose curve; as a rule, active = well fitted curve in the direction sought with a large enough effect; inconclusive = small, poorly fitted or top-dose-only effect, or another doubt; inactive = no such curve, though single readings can be large; an effect the other way counts as inactive or inconclusive. Non-standard residues stand in square brackets, D forms with d. Residues, ends and D or L forms follow the SMILES beside them. *: point of attachment. Nva = CCC[C@H](N)C(=O)O; Cbz = O=C(OCc1ccccc1)*
Potency is read from the fitted curve at half-maximal effect.

For the molecule `Cn1c(Nc2ccc(C(F)(F)F)cc2)nc2cc(Oc3ccnc(-c4ncc(C(F)(F)F)[nH]4)c3)ccc21`, the Potency is 4.18 µM (active) in [1]; 18.7 µM (active) in assay [2]; 18.7 µM (active) in assay [3]; 9.35 µM (active) in assay [4]; 20.9 µM (active) in [5]; 16.6 µM (active) in [6]. In addition, the Potency in assay [7] was 8.33 µM (active); in assay [8] it was 3.72 µM (active); in assay [9] it was 14.8 µM (active); in assay [10], 5.26 µM (active); in assay [11], 11.8 µM (active); in [12], 5.9 µM (active). In addition, the Potency in [13] is 6.62 µM (active); in assay [14], 9.35 µM (active).

`C#C[C@]1(O)CC[C@@H]2[C@@H]3CCC4=CC(=O)CC[C@@H]4[C@H]3CC[C@@]21CC`: the Potency entry in assay [1], in assay [2], in assay [3], in assay [4], in assay [5] and in [7] was “inactive” in each case. In addition, the Potency result in assay [9], in assay [10], in assay [16], in assay [18], in assay [19] and in assay [20] was “inactive” each time. Besides, the values for the Potency in assay [15], in [17] and in [13] were 1.48 µM (active), 9.35 µM (active) and 23.5 µM (active), respectively.

For `CCN(CC)Cc1ccc2cc(COC(=O)Nc3ccc(C(=O)NO)cc3)ccc2c1`, the Potency in assay [1] was 0.526 µM (active); in assay [2] it was 1.32 µM (active); in [3], 1.48 µM (active); in assay [4] it was 0.469 µM (active); in assay [5], 0.0743 µM (active); in assay [6] it was 0.833 µM (active). Besides, the Potency in [7] is 1.18 µM (active); in assay [8], 0.372 µM (active); in assay [9] it was 0.235 µM (active); in assay [15], 0.469 µM (active); in assay [10], 0.469 µM (active); in assay [11] it was 0.332 µM (active). Further, the Potency in assay [16] is 0.743 µM (active); in assay [13], 0.372 µM (active); in assay [18] it was 0.59 µM (active); in [19], 1.32 µM (active); in [14], 0.59 µM (active); in assay [20], 0.332 µM (active).

For the molecule `CCCCCCCCc1ccc(CCC(N)(CO)CO)cc1`, the Potency was 6.62 µM (active) in assay [1]; 8.33 µM (active) in [2]; 13.2 µM (active) in assay [3]; 5.9 µM (active) in assay [4]; 8.33 µM (active) in [5]; 18.7 µM (active) in [6]. Moreover, the Potency was 18.7 µM (active) in assay [7]; 5.9 µM (active) in assay [8]; 6.62 µM (active) in assay [9]; 14.8 µM (active) in assay [15]; 7.43 µM (active) in [10]; 3.72 µM (active) in [11]. In addition, the Potency in assay [16] was 16.6 µM (active); in assay [17], 13.2 µM (active); in [13], 14.8 µM (active); in [18], 7.43 µM (active); in [19], 23.5 µM (active); in [14] it was 7.43 µM (active). Besides, the Potency in assay [20] was 9.35 µM (active).

Consider `CCC[C@@H](C=O)NC(=O)[C@H](CC(C)C)NC(=O)[C@H](CC(C)C)NC(=O)OCc1ccccc1` (Cbz-Leu-Leu-[Nva]-aldehyde), for which the Potency was 0.296 µM (active) in [1]; 0.469 µM (active) in assay [2]; 0.935 µM (active) in [3]; 0.372 µM (active) in assay [4]; 0.235 µM (active) in [5]; 1.18 µM (active) in assay [6]. Also, the Potency in assay [7] is 0.418 µM (active); in [8], 0.296 µM (active); in assay [9] it was 0.332 µM (active); in assay [10] it was 0.296 µM (active); in assay [11], 0.187 µM (active); in [16], 1.32 µM (active). Besides, the Potency in [17] is 3.72 µM (active); in assay [13], 1.18 µM (active); in [18], 0.296 µM (active); in assay [19], 0.743 µM (active); in [20] it was 0.743 µM (active).
